Results from PubChem BioAssay (NCATS).
Results filed as inconclusive are left out. A call without a number means that no potency is given here. Active and inactive are the calls of the source. The call rests on the fitted dose curve; in most records, active means well fitted cell-killing curve with a large enough effect; inconclusive means small, poorly fitted or top-dose-only effect, or effect the other way; inactive means no such curve, though single readings can be large or run the other way.

Test: Quantitative High-Throughput drug screen in 47 multiple myeloma cell lines against the NCATS MIPE library collection: RPMI8226_ATCC cell viability assay (AID 1919871)
Details: RPMI8226 myeloma viability, CellTiter-Glo ATP luminescence, 48 h; series mostly up to 45.8 µM
Method in brief: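 ATP-based CellTiter-Glo luminescence after 48 h drug exposure (37 °C, 5% CO2) of 500 myeloma cells per well. DMSO-only wells set 100% viability, media-only wells 0%; MIPE 4.0 library added by pin tool.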
Further: nearly all actives have a fitted effect of over 30% in size.
Potency means the concentration at half of the fitted maximal effect.

Q: Which Potency does the source give for `C[C@@H](N)c1ccc(C(=O)Nc2ccnc3[nH]ccc23)cc1` here?
A: The Potency was “inactive”.

Q: Which Potency does the source give for `NC(=O)c1noc([C@H](CCCC2CCCCC2)CC(=O)NO)n1` here?
A: The Potency was 10.5 µM (active).

Q: For `Oc1ccc(C=Cc2cc(O)cc(O)c2)cc1`, which Potency is on record?
A: The Potency was 18.7 µM (active).

Test: Quantitative High-Throughput drug screen in 47 multiple myeloma cell lines against the NCATS MIPE library collection: OPM2_DSMZ cell viability assay (AID 1919872)
Details: OPM2 myeloma viability, CellTiter-Glo ATP luminescence, 48 h; series mostly up to 45.8 µM
Method in brief: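 We plated 500 myeloma cells per well, pinned in MIPE 4.0 compounds, and incubated for 48 hours at 37C. ATP was then quantified with CellTiter-Glo, with DMSO and media-only wells defining 100% and 0%.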

Q: With `Cc1ccc2c(c1)C(=O)[C@]1(O)CCN(c3ccccc3)C1=N2` as the compound, how does the Potency read?
A: The Potency was “inactive”.

Q: Which Potency does the source give for `C#CCN(C)CC1=Cc2ccccc2Oc2ccccc21` here?
A: The Potency was “inactive”.

Q: With `COc1ccc(CCN(C)CCCOc2ccc(S(=O)(=O)c3[nH]c4ccccc4c3C(C)C)cc2)cc1OC` as the compound, how does the Potency read?
A: The Potency was “inactive”.

Q: With `CNc1nc(Nc2ccc(C(=O)N3CCOCC3)cc2OC)ncc1Cl` as the compound, how does the Potency read?
A: Its Potency is “inactive”.

Q: With `Cc1cc(CS(=O)(=O)c2ccccc2)cc(OCc2ccc(CN3CCC[C@H]3CO)cc2)c1` as the compound, how does the Potency read?
A: Its Potency is “inactive”.

Q: For `CO[C@H]1C=CO[C@@]2(C)Oc3c(C)c(O)c4c(O)c(c(C=NN5CCN(C)CC5)c(O)c4c3C2=O)NC(=O)C(C)=CC=C[C@H](C)[C@H](O)[C@@H](C)[C@@H](O)[C@@H](C)[C@H](OC(C)=O)[C@H]1C`, which Potency is on record?
A: Its Potency is “inactive”.

Q: Which Potency does the source give for `COc1ccc(C=CC(=O)Nc2ccccc2C(=O)O)cc1OC` here?
A: The Potency was “inactive”.

Q: For `CNC(=O)[C@H](Cc1ccccc1)NC(=O)[C@H](CC(C)C)[C@H](CSc1cccs1)C(=O)NO`, which Potency is on record?
A: Its Potency is 18.7 µM (active).

Q: With `O=C(O)Cc1cccc(OCCCN(Cc2cccc(C(F)(F)F)c2Cl)CC(c2ccccc2)c2ccccc2)c1` as the compound, how does the Potency read?
A: Its Potency is “inactive”.

Q: With `CC(=O)OCC(=O)[C@@]1(O)CC[C@H]2[C@@H]3CCC4=CC(=O)C=C[C@]4(C)[C@@H]3[C@@H](O)C[C@@]21C` as the compound, how does the Potency read?
A: The Potency was “inactive”.

Q: Which Potency does the source give for `C#C[C@]1(O)CC[C@H]2[C@H]3CCc4cc(OC)ccc4[C@H]3CC[C@@]21C` here?
A: Its Potency is “inactive”.

Q: For `Oc1ccc(C=Cc2cc(O)cc(O)c2)cc1`, which Potency is on record?
A: The Potency was “inactive”.
